According to PubChem BioAssay (NCATS):
Inconclusive results are not listed. Activity calls are given as the source filed them. The call rests on the fitted dose curve; in most records, active means well fitted inhibition curve with a large enough effect; inconclusive means small, poorly fitted or top-dose-only effect; inactive means flat fitted curve, though single readings scatter.

What was measured:
Experiment in all cases: qHTS profiling for inhibitors of Plasmodium falciparum proliferation (AID 504749); further: nearly all actives have a fitted effect of over 60% in size
Settings in all cases: P. falciparum in erythrocytes, SYBR Green DNA, 72 h; series mostly up to 28.7 µM
[1] = test system: CP217
How it was run: (§1)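 Quantitative HTS: compounds pinned into medium, infected erythrocytes added (0.3% parasitemia, 2.5% hematocrit), 72 h culture at 37 C under 5% CO2. Saponin/Triton lysis with SYBR Green I, overnight RT, then fluorescence read.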

[2] = test system: CP237
How it was run: as §1

[3] = test system: CP238
How it was run: as §1

[4] = test system: CP247
How it was run: as §1

[5] = test system: CP250
How it was run: as §1

[6] = test system: CP252
How it was run: as §1

[7] = test system: CP256
How it was run: as §1

[8] = test system: CP260
How it was run: as §1

[9] = test system: CP262
How it was run: as §1

[10] = test system: CP265
How it was run: as §1

[11] = test system: CP266
How it was run: as §1

[12] = test system: CP268
How it was run: as §1

[13] = test system: CP269
How it was run: as §1

[14] = test system: CP286
How it was run: as §1

[15] = test system: CP291
How it was run: as §1

[16] = test system: CP297
How it was run: as §1

[17] = test system: CP305
How it was run: as §1

[18] = test system: CP315
How it was run: as §1

[19] = test system: CP325
How it was run: as §1

[20] = test system: CP329
How it was run: as §1

Measured: Potency

CCOC(=O)[C@H](CCc1ccccc1)N[C@@H](C)C(=O)N1CCC[C@H]1C(=O)O
inactive: all assays above

CCCC(O)C(CC)CO (stereo not given)
inactive: all assays above

C=CCNC(N)=S
inactive: all assays above

C[N+](C)(C)CC[N+]1(C)Cc2c(Cl)c(Cl)c(Cl)c(Cl)c2C1
inactive: all assays above

CN1C(C)(C)CCCC1(C)C
inactive: all assays above

CC(=O)NCc1c(I)c(NC(C)=O)c(I)c(C(=O)O)c1I
inactive: all assays above

CCCCCCCCCCCCCCCCCCO
inactive: all assays above

O=C(O)CNC(=O)c1ccccc1I
inactive: all assays above

Cc1cccc(C)c1NC(=O)CC12CCCN1CCC2
inactive: all assays above

Cc1cccc(C(=O)O)c1O
inactive: all assays above

Cc1cc(=O)[nH]c(=S)[nH]1
inactive: all assays above

CC(N)CCCC(C)(C)O (stereo not given)
inactive: all assays above

Cc1ccc(S(=O)(=O)NC(=O)NC2CCCCC2)cc1
inactive: all assays above

Nc1ccc(S(=O)(=O)c2ccc(N)cc2)cc1
inactive: all assays above

NC(=O)CC[C@@H](N)C(=O)O
inactive: all assays above

COC(=O)c1cccnc1
inactive: all assays above

O=C(O)COC(=O)Cc1ccccc1Nc1c(Cl)cccc1Cl
inactive: all assays above

CCOC(=O)c1cccnc1
inactive: all assays above

CCN(CC)S(=O)(=O)c1ccc(C(=O)O)cc1
inactive: all assays above

O=C(NCCCN1CCOCC1)c1ccc(Cl)cc1
inactive: all assays above

O=C1c2ccccc2S(=O)(=O)N1CCCCN1CCN(c2ncccn2)CC1
inactive: all assays above

Cn1c(=O)c2c(ncn2CCO)n(C)c1=O
inactive: all assays above

CCCCCCCC(=O)OCC(O)CO (stereo not given)
inactive: all assays above

CC(C)C[C@@H](N)C(=O)O
inactive: all assays above

O=C(O)CCCCC1CCSS1 (stereo not given)
inactive: all assays above

CC(=O)Nc1cccc(O)c1
inactive: all assays above

O[C@@H]1CO[C@H]2[C@@H]1OC[C@@H]2O
inactive: all assays above

Nc1ncnc2c1ncn2[C@@H]1O[C@H](COP(=O)(O)O)[C@@H](O)[C@H]1O
inactive: all assays above

CC(C)(C)C(=O)OCOC(=O)[C@@H]1N2C(=O)[C@@H](NC(=O)[C@H](N)c3ccccc3)[C@H]2SC1(C)C
inactive: all assays above
